The values that follow come from ChEMBL document CHEMBL1961873, “Compounds: GSK PKIS; Assays: Nanosyn kinase panel” (2012).

In assay [1] the target is Tyrosine-protein kinase SYK (Homo sapiens) (UniProt P43405). As to conditions: at 1 µM.
The target in assay [2] is T1, Tyrosine-protein kinase Tec (Homo sapiens) (UniProt P42680).
T1 sequence (whole entry): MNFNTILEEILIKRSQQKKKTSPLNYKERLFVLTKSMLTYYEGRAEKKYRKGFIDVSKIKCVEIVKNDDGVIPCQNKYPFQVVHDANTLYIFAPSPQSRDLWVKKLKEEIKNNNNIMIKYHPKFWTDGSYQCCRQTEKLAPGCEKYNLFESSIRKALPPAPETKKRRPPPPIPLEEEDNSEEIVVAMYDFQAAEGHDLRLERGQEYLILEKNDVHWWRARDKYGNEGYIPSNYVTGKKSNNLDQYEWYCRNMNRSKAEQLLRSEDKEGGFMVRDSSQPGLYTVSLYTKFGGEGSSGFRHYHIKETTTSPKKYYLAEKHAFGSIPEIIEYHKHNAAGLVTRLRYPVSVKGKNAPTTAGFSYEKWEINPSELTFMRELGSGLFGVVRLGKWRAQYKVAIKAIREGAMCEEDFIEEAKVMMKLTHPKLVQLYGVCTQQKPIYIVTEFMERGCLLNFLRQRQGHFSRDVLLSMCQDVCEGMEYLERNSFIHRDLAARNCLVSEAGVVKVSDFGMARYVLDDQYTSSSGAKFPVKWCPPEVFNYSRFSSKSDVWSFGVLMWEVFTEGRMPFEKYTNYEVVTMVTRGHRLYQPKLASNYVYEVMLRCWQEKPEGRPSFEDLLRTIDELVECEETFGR
As to conditions: at 0.1 µM.

Assay [3] addresses T1, Tyrosine-protein kinase Tec (Homo sapiens). As to conditions: at 1 µM.
Assay [4] deals with Angiopoietin-1 receptor (Homo sapiens) (UniProt Q02763). As to conditions: at 0.1 µM.
Assay [5] has the same target. As to conditions: at 1 µM.
Assay [6] deals with T2, Non-receptor tyrosine-protein kinase TNK1 (Homo sapiens) (UniProt Q13470).
T2 sequence (whole entry): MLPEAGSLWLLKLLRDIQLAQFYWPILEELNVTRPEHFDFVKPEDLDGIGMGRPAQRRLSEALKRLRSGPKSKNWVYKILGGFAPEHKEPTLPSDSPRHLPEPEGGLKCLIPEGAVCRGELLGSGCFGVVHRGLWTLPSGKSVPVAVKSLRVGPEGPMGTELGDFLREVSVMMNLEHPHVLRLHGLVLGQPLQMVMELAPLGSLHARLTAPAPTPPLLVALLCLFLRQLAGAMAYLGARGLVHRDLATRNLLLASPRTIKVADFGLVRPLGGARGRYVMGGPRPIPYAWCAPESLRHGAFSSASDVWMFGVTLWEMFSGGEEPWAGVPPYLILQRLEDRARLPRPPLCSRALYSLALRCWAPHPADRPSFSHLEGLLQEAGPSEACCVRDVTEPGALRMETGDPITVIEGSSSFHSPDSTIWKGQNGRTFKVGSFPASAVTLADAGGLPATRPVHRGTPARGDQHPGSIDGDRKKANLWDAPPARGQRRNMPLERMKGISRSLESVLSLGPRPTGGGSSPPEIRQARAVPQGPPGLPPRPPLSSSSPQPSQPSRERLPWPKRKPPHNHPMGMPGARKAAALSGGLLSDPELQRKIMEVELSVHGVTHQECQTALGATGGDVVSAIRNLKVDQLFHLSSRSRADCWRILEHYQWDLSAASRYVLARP
As to conditions: at 0.1 µM.

Assay [7] concerns the target T2, Non-receptor tyrosine-protein kinase TNK1 (Homo sapiens). As to conditions: at 1 µM.
In assay [8] the target is Activated CDC42 kinase 1 (Homo sapiens) (UniProt Q07912). As to conditions: at 0.1 µM.
The target is the same in assay [9]. As to conditions: at 1 µM.
The target of assay [10] is High affinity nerve growth factor receptor (Homo sapiens) (UniProt P04629). As to conditions: at 0.1 µM.
The target is the same in assay [11]. As to conditions: at 1 µM.
Assay [12] has as its target BDNF/NT-3 growth factors receptor (Homo sapiens) (UniProt Q16620). As to conditions: at 0.1 µM.
The target is the same in assay [13]. As to conditions: at 1 µM.
The target in assay [14] is NT-3 growth factor receptor (Homo sapiens) (UniProt Q16288). As to conditions: at 0.1 µM.
Assay [15] has the same target. As to conditions: at 1 µM.
Assay [16] addresses T3, Tyrosine-protein kinase TXK (Homo sapiens) (UniProt P42681).
T3 sequence (whole entry): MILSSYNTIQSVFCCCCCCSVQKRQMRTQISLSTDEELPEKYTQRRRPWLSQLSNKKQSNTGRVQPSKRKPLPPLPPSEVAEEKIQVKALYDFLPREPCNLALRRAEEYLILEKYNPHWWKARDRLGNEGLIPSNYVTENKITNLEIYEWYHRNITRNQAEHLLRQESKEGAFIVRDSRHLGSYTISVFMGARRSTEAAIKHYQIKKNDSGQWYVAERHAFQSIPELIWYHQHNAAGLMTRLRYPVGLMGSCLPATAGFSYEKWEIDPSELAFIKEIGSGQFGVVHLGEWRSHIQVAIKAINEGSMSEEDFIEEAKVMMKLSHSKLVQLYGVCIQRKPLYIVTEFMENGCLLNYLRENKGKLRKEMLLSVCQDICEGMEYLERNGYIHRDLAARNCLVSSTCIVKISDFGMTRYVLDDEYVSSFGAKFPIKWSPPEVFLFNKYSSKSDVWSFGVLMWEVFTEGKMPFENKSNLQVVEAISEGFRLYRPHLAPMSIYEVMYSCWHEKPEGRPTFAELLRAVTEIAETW
As to conditions: at 0.1 µM.

The target of assay [17] is T3, Tyrosine-protein kinase TXK (Homo sapiens). As to conditions: at 1 µM.
Assay [18] has as its target Non-receptor tyrosine-protein kinase TYK2 (Homo sapiens) (UniProt P29597). As to conditions: at 0.1 µM.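 Also: each value is a mean of the inhibition readings.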
The target in assay [19] is T4, Dual specificity protein kinase TTK (Homo sapiens) (UniProt P33981).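 Also: reported figures are mean TTK inhibition at 1 µM.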
T4 sequence (whole entry): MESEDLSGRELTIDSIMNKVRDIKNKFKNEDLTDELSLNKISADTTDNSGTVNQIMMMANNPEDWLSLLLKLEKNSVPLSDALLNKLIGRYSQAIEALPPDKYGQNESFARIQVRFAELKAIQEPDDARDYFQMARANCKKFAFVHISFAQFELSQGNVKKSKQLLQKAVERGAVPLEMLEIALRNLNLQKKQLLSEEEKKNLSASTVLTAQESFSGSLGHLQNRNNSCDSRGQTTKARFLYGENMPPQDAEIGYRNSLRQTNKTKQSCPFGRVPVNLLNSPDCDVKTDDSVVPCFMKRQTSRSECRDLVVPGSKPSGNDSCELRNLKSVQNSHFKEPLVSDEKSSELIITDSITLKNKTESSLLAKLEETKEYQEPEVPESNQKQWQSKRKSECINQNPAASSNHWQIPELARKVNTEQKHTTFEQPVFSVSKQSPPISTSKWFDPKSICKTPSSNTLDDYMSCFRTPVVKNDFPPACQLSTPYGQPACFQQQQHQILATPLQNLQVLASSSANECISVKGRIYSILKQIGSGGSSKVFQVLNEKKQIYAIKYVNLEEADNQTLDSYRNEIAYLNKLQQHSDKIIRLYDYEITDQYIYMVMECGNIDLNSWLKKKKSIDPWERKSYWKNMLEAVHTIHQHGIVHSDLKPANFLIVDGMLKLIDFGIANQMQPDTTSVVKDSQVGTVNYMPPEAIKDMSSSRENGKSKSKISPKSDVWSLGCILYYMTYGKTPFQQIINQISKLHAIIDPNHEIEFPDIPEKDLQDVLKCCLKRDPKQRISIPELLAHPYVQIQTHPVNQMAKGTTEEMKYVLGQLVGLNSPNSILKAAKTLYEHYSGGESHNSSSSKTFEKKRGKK
As to conditions: at 1 µM.

Assay [20] deals with T5, Aurora kinase A (Homo sapiens) (UniProt O14965).
T5 sequence (whole entry): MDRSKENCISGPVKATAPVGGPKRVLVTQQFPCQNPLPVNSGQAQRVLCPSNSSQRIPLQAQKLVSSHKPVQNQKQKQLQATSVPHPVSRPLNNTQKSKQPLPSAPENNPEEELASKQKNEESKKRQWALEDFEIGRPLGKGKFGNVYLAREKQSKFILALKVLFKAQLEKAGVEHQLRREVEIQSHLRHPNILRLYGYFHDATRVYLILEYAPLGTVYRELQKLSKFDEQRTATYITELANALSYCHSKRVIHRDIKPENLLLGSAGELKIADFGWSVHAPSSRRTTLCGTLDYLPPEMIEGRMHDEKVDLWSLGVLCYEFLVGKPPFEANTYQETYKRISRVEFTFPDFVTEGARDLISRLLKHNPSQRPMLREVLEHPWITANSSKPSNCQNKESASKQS
As to conditions: at 0.1 µM.

Sequence of NT-3 growth factor receptor (Homo sapiens) (Q16288 32-839 limits assumed): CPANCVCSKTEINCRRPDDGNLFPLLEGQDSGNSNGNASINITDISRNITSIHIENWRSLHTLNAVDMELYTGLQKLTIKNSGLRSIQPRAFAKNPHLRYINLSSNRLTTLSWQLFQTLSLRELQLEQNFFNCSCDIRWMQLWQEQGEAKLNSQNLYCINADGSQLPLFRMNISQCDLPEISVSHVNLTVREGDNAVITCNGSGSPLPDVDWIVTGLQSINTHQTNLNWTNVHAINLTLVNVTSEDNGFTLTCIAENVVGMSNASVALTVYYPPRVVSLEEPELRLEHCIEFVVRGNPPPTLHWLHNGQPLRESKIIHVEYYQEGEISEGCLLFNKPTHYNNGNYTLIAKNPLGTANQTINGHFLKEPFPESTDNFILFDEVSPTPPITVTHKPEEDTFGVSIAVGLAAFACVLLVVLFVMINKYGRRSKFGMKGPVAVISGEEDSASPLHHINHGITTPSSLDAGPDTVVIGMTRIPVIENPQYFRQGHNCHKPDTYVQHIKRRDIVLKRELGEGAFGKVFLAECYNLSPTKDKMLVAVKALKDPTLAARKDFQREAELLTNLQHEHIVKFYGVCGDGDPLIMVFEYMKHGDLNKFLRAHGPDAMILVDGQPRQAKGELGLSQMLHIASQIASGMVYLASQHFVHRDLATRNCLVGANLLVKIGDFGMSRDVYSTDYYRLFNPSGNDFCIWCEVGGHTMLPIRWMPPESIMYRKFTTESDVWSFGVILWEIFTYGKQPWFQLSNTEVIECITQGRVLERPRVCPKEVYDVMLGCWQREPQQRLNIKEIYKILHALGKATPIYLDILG
Sequence of Non-receptor tyrosine-protein kinase TYK2 (Homo sapiens) (P29597 whole entry): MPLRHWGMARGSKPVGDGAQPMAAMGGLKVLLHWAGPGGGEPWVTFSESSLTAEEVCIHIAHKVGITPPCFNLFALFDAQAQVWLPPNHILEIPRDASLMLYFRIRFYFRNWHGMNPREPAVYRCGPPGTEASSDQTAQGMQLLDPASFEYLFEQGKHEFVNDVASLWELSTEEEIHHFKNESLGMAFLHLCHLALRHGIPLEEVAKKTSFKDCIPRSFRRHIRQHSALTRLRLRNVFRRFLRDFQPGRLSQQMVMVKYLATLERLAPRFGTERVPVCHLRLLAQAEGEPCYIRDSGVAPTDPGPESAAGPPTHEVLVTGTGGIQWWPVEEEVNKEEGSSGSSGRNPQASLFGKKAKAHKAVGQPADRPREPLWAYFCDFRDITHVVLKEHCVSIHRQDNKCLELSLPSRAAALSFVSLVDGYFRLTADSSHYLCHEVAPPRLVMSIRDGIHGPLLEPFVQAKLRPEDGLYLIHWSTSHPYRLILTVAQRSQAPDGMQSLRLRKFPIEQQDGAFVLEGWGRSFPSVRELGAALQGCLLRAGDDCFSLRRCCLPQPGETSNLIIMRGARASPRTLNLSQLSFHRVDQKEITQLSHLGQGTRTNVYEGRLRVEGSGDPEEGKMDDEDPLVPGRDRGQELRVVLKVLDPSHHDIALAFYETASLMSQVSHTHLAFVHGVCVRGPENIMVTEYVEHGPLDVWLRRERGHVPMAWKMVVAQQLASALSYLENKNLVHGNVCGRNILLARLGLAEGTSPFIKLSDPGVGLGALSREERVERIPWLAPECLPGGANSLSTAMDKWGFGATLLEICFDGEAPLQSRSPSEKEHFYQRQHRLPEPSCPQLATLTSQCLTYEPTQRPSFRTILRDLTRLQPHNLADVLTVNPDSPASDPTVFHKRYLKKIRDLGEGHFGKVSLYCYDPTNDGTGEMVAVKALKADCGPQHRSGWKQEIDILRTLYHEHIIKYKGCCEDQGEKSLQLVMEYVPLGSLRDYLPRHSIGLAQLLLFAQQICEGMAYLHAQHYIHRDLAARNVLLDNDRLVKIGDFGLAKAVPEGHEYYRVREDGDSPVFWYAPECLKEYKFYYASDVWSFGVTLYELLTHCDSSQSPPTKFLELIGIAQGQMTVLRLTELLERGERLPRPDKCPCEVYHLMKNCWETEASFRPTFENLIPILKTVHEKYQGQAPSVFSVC
Sequence of Activated CDC42 kinase 1 (Homo sapiens) (Q07912 whole entry, looked up): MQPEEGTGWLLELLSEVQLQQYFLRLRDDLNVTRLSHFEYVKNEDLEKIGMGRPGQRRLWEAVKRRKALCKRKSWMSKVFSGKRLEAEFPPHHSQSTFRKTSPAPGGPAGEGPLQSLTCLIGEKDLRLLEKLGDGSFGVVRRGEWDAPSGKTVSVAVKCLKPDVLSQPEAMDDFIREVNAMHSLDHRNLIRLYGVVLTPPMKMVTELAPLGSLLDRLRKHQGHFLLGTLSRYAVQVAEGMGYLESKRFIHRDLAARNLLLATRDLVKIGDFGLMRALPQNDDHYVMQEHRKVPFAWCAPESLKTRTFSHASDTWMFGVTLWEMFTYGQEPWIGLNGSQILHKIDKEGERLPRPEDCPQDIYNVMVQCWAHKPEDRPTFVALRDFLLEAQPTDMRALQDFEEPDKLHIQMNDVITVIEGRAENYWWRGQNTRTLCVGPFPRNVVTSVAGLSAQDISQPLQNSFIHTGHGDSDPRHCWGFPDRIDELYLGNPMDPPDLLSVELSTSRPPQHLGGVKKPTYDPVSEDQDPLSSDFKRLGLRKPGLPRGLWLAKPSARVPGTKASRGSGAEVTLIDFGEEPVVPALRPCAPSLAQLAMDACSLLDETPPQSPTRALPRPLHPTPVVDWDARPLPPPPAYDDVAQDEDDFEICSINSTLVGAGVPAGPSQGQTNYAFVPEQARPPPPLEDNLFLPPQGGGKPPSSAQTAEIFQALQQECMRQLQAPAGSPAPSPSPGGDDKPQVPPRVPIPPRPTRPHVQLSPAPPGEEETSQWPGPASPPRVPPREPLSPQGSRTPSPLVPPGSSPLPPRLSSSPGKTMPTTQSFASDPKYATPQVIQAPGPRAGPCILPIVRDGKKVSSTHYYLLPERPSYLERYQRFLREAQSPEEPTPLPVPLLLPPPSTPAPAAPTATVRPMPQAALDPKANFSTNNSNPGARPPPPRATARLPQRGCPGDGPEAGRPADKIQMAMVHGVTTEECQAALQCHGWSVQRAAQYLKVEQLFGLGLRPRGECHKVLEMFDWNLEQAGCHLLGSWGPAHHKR
Sequence of Angiopoietin-1 receptor (Homo sapiens) (Q02763 whole entry): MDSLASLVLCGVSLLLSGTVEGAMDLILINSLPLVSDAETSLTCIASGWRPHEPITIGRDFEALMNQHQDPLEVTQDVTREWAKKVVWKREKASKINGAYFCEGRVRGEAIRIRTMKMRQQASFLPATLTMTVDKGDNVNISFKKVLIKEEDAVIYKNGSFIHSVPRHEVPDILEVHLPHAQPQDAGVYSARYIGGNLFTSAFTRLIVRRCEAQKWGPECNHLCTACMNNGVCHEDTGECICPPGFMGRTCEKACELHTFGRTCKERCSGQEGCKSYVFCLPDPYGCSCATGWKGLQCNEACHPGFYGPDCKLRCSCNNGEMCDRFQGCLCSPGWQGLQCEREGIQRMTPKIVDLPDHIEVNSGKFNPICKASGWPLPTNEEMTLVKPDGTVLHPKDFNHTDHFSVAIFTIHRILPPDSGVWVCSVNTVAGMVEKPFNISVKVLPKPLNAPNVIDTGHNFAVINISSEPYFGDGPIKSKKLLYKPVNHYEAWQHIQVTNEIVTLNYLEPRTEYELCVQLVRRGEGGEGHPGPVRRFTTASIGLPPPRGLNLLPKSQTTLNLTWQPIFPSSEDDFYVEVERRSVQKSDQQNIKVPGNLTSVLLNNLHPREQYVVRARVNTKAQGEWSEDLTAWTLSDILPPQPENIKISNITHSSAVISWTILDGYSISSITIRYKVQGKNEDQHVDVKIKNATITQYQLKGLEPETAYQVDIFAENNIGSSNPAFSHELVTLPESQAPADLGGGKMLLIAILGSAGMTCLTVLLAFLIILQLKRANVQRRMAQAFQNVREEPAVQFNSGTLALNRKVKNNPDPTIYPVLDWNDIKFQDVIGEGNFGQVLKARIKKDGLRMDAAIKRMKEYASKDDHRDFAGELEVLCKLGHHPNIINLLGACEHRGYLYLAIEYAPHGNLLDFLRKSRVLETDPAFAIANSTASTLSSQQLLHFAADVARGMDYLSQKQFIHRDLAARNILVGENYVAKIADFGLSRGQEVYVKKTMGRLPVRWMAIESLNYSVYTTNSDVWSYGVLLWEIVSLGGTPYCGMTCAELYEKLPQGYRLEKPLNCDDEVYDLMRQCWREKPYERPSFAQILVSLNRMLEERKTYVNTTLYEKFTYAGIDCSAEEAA
Sequence of BDNF/NT-3 growth factors receptor (Homo sapiens) (Q16620 32-822 limits assumed): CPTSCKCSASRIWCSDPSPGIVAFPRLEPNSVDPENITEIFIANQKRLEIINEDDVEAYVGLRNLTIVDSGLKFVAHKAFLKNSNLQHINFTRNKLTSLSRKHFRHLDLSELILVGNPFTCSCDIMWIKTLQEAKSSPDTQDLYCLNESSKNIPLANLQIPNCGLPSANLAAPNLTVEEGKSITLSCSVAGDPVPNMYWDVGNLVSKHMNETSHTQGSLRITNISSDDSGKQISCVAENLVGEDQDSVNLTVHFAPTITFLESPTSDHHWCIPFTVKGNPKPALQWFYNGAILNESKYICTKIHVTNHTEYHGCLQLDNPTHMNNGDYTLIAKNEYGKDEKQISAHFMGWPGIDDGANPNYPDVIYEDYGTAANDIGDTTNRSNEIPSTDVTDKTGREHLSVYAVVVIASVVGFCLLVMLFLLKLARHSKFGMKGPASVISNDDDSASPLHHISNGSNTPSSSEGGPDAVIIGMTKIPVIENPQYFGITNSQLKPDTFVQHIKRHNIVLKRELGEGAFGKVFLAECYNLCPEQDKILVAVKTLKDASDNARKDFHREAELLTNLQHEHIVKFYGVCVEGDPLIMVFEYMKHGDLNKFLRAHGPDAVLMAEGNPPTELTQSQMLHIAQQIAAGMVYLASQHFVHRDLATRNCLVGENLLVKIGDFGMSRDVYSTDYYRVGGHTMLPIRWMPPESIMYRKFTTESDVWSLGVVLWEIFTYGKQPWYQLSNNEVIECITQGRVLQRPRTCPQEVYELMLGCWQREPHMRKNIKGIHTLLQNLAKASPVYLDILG

Usually inhibition stands for the change of the read-out against control, counted positive when it falls. Turning to `COc1cc2ncnc(Nc3ccc(C)c(O)c3)c2cc1OC`, the inhibition in assay [1] is 0.27%; in assay [2], 11.1%; in assay [3], 36.6%; in [4] it was 3.58%; in assay [5], 17.7%; in [6], 5.34%. Also, the inhibition in assay [7] is 23.8%; in [8] it was 1.4%; in assay [9], 5.7%; in assay [10], 1.85%; in assay [11], 2.17%; in assay [12], 3.65%. Moreover, the inhibition in [13] is 6.25%; in assay [14], 1.67%; in assay [15], 7.05%; in assay [16], 8.65%; in [17], 29.5%; in [18], -5.98%. Further, the inhibition is 7.27% in [19] and 2.56% in [20].
In the case of `Cc1ccc(O)cc1Nc1ccnc2ccc(S(C)(=O)=O)cc12`, the inhibition is -3.99% in [1]; 77.9% in assay [2]; 82.7% in [3]; 27.1% in assay [4]; 70.5% in [5]; 4.13% in assay [6]. For the same molecule, the inhibition in assay [7] is 13.7%; in [8] it was 9.97%; in assay [9], 54.8%; in assay [10] it was 2.69%; in [11], 2.38%; in [12], 3.22%. The inhibition in assay [13] was 5.52%; in assay [14], 6.41%; in assay [15] it was 7.31%; in assay [16] it was 81%; in assay [17] it was 83.8%; in [18], -1.89%. Also, the inhibition in assay [19] came out at 10%; in [20] it was 1.96%.
On to `FC(F)(F)c1ccc(-c2nn3ncccc3c2-c2ccnc(Nc3ccc4c(c3)OCCO4)n2)cc1`, for which the inhibition is 0.25% in assay [1]; 3.97% in [2]; 5.21% in assay [3]; 9.11% in assay [4]; 33.8% in assay [5]; 6.18% in [6]. The inhibition in assay [7] was 22.2%; in [8] it was 6.74%; in assay [9], 8.14%; in assay [10], -1.21%; in assay [11] it was 0.14%; in assay [12], 1.21%. Further, the inhibition came to 3.15% in assay [13]; 1.88% in assay [14]; 4.32% in [15]; 6.36% in assay [16]; 4.7% in assay [17]; 3.04% in assay [18]. Also, the inhibition in assay [19] was 2.98%; in assay [20], -2.66%.
As for `COC(=O)Nc1nc2cc(Oc3ccc(NC(=O)Nc4cccc(Br)c4)cc3)ccc2[nH]1`, the inhibition in assay [1] was 0.53%; in assay [2] it was 4.37%; in assay [3], 3.43%; in assay [4] it was 31.3%; in assay [5] it was 54%; in assay [6], 3.04%. The inhibition in assay [7] was determined as 8.8%; in assay [8], 0.29%; in [9], 0.1%; in assay [10], 28.4%; in assay [11], 55.6%; in assay [12], 19.7%. Moreover, the inhibition in assay [13] turned out to be 32.5%; in assay [14], 20.9%; in assay [15], 38.8%; in [16] it was 2.73%; in [17], 4.17%; in [18] it was 0.49%. The inhibition in [19] was determined as 8.12%; in assay [20], 0.95%.
Take `Cc1ccc(Nc2ccnc(Nc3cccc(C(N)=O)c3)n2)cc1O`: the inhibition amounted to 14.2% in [1]; 18% in assay [2]; 57.1% in [3]; 4.56% in [4]; 39.7% in assay [5]; 8.82% in assay [6]. Also, the inhibition was found to be 52.1% in assay [7]; 3.73% in assay [8]; 28.8% in assay [9]; 4.38% in [10]; 6.07% in assay [11]; 4.59% in assay [12]. Besides, the inhibition in assay [13] was 21.6%; in [14], 3.13%; in assay [15], 11.5%; in assay [16] it was 10.1%; in [17], 43.7%; in assay [18], -1.77%. The inhibition in assay [19] stood at 16.3%; in assay [20], 14.3%.
Take `NS(=O)(=O)c1cccc(-c2cc3ccncc3cc2OCc2ccccc2)c1`: the inhibition in assay [1] was -1.17%; in [2], 5.34%; in assay [3], 8.79%; in [4] it was 4.31%; in assay [5] it was 7.65%; in [6] it was 1.24%. The inhibition is 4.7% in assay [7]; 0.71% in [8]; 1.65% in [9]; 1.41% in assay [10]; 5.54% in assay [11]; 2.94% in [12]. Further, the inhibition in assay [13] was 6.23%; in [14], 1.81%; in assay [15], 6.72%; in assay [16] it was 4.1%; in assay [17] it was 10.2%; in [18], -2.99%. Moreover, the figures for the inhibition in [19] and in [20] were 11.2% and 3.18%, respectively.
Consider `Cc1ccc2c(-c3ccnc(Nc4cccc(C(F)(F)F)c4)n3)c(-c3ccccc3)nn2n1`, for which the inhibition in assay [1] is -5.34%; in assay [2], 8.8%; in assay [3], 38.3%; in [4], 3.55%; in assay [5], 8.11%; in assay [6], 2.78%. In addition, the inhibition was 19.5% in [7]; 0.98% in assay [8]; 2.35% in assay [9]; 1.79% in assay [10]; 7.09% in [11]; 4.09% in assay [12]. The inhibition was 5.15% in assay [13]; 2.41% in assay [14]; 5.05% in assay [15]; 6.16% in [16]; 17.2% in assay [17]; -1.28% in assay [18]. The inhibition came out at 10.6% in [19] and 1.82% in [20].
